# Hit rate of the full screen: of about 360,000 compounds, about 25,000 (6.9%) were called active. Inconclusive results (about 9%) are left out. The entries come from a sample that favours actives as a whole. Values without a mark were called inactive. Calls come from the whole dose curve; as a rule, active = well fitted inhibition curve with a large enough effect; inconclusive = small, poorly fitted or top-dose-only effect; inactive = flat fitted curve, though single readings scatter.
# Biological target: Luciferin 4-monooxygenase (Photinus pyralis) (UniProt P08659)
# Sequence (P08659 whole entry, looked up): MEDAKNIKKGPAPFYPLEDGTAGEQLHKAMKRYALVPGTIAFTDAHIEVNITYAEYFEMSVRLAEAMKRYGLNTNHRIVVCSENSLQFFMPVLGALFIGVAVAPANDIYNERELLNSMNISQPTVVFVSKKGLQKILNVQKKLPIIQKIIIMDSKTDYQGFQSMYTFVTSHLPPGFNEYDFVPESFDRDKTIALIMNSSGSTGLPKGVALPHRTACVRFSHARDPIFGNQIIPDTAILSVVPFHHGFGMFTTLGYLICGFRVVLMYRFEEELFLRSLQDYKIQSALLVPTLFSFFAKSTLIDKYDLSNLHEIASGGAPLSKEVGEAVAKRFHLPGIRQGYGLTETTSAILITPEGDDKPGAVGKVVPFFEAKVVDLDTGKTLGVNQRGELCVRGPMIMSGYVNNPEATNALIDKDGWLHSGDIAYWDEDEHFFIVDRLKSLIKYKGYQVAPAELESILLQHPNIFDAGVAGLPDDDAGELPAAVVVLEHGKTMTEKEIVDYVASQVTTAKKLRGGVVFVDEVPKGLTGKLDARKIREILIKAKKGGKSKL
# Experiment: qHTS profiling assay for firefly luciferase inhibitor/activator using purifed enzyme and Km concentrations of substrates (counterscreen for miR-21 project); note: nearly all actives have a fitted effect of over 55% in size;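 for activity change, negative = inhibition: plate controls were vehicle for no effect and reference inhibitor for full effect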
# Settings: purified FLuc, luminescence inhibition; series mostly up to 57.5 µM; activity change, negative = inhibition: at the top concentration
# In short: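 Biochemical qHTS of compounds, final roughly 60 µM downward over six points, against 10 nM purified firefly luciferase using Km concentrations of substrates (10 uM D-luciferin, 10 uM ATP) in Tris acetate pH 7.5 buffer; luminescence output.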
# Potency is the fitted concentration of half-maximal effect.
Compound,Potency,"activity change, negative = inhibition [%]"
CCn1c(/C=N/NC(=O)c2ccc(OC)cc2)nc2ccccc21,13.5 µM (active),
Cc1ccc(C(=O)OCc2nc(N)nc(Nc3ccccc3C)n2)cc1,,-0.428
COc1ccc(C(=O)C2CCCN(S(=O)(=O)c3cccc(C)c3)C2)c(C)c1 (stereo not drawn),,5.75
Cc1ccc(C(=O)c2c(NC(=O)c3ccncc3)sc3c2CCCC3)cc1,,3.4
Nn1c(SCC(=O)Nc2nccs2)nnc1-c1ccco1,,1.42
COc1ccc(OC)c(/C=N/NC(=O)CSc2nnc(C)n2-c2ccccc2)c1,,-6.59
CCn1c(SCC(=O)NC2CCCC2)nnc1-c1ccoc1C,,0.285
CCC1=Nc2cc(C(=O)NCC(C)c3ccccc3)ccc2Sc2ccc(C)cc21 (stereo not drawn),,-8.78
Cc1nc(-c2ccc(F)cc2)c(CC(=O)N(C)CC(=O)Nc2c(C)cccc2C)s1,,-1.73
O=C(/C=C/NCc1ccc(F)cc1)c1ccccc1,16.9 µM (active),
CCOc1ccc(-c2cc3nc(C4CCN(C(=O)OC(C)(C)C)CC4)c(C(=O)Nc4ccc(C(=O)OC)cc4)cn3n2)cc1,,-8.05
CCOC(=O)CSC1=Nc2ccccc2C2=NC(CCC(=O)NCc3ccc(F)cc3)C(=O)N12 (stereo not drawn),,2.71
O=C(Cc1ccccc1)Nc1ccc(NC(=O)c2cccnc2)cc1,,-2.2
Cc1ccccc1Nc1nc(N)nc(CSc2ccccc2)n1,2.13 µM (active),
Nc1ccc(-c2sc(N)nc2-c2ccccc2)cc1,,-1.44
COc1ccc(CCNc2nc(-c3ccc(Cl)cc3)cc(C(F)(F)F)n2)cc1OC,,0.231
Cc1ccc(C)c(NC(=O)C2CCCN(S(=O)(=O)c3cn(C)cn3)C2)c1 (stereo not drawn),,-0.326
COc1ccc(Cn2ccnc2SCC(=O)NCc2ccco2)cc1,,0.425
CSCCC(NC(=O)c1ccccc1)C(=O)N1CCCCCCC1 (stereo not drawn),,0.843
Fc1cccc(-n2ncc3c2ncn2nc(-c4ccccc4Cl)nc32)c1,,-1.28
Cc1nnc(SCC(=O)NCc2ccccc2Cl)c2nn(-c3ccccc3)c(C)c12,,-15.3
O=C(Oc1ccc(F)cc1)N1CCOCC1,,-0.597
CCOC(=O)c1c(S(=O)(=O)N2CCCC(C(=O)NCc3ccc(F)cc3)C2)c(C)n(CC)c1C (stereo not drawn),,5.45
CCOc1ccc2nc(NC(=O)CSc3nc4c(c(=O)n(C)c(=O)n4C)n3CC)sc2c1,,-20.8
O=C(c1ccco1)N1CCN(C(=O)c2cc(-c3ccccc3F)no2)CC1,13.5 µM (active),
COc1ccc(-c2cn3c(n2)sc2cc(C(=O)Nc4ccc(F)cc4)ccc23)cc1,,-11.2

Compound,Potency,"activity change, negative = inhibition [%]"
O=C(c1cccc(Cl)c1)N1CCN(CCc2ccncc2)CC1,,0.749
S=C(NNC(=S)NC1CC2C=CC1C2)NC1CC2C=CC1C2 (stereo not drawn),,0.443
O=C(CSC(=S)N1CCOCC1)c1ccccc1,3.01 µM (active),
COc1ccc(N2C(=O)CS(=O)(=O)C23C(=O)N(Cc2ccc(C)cc2)c2ccccc23)cc1Cl (stereo not drawn),,5.02
Cc1cccc(NC(=O)Nc2ccc(OCc3ccccc3)cc2)n1,,-1.92
CCc1ccc(NC(=O)CN2C(=O)C(c3ccccc3)=NC23CCCCCC3)cc1,,-7.02
COc1ccc(C(=O)NC(C)CCc2ccccc2)c(OC)c1 (stereo not drawn),,-0.702
CC(=O)Nc1ccc(NC(=O)c2ccc3c(c2)C(=O)N(c2ccccc2C)C3=O)cc1,,-1.2
O=C(NNc1ncnc2c1cnn2-c1ccccc1)c1ccco1,,-1.66
CCOc1ccc(CCNC(=O)Cn2nc(CC)n3c(cc4sc(CC)cc43)c2=O)cc1OCC,,-5.54
COc1ccc(-c2cc3ncccc3cn2)cc1,5.36 µM (active),
COc1ccc(/C=C2/C(=O)OCc3cc(OC)c(OC)cc32)c(OC)c1,12 µM (active),
O=C(CN1C(=O)C2C3C=CC(C3)C2C1=O)Nc1nc(-c2ccccn2)cs1 (stereo not drawn),,-3.95
CCCC12CN3CC(CCC)(CN(C1)C3c1c[nH]c3ccc(OC)cc13)C2=O (stereo not drawn),,-1.95
CCOc1ccc(C(=O)Nc2cccc(SC)c2)cc1,6.01 µM (active),
COc1cc(OC)cc(C(=O)NCCSCc2ccc(Cl)cc2)c1,,3.1
N#Cc1nc(Cc2ccccc2)oc1NCCc1ccccc1,16.9 µM (active),
CCCN(CCC)C(=O)Cn1c(=O)n(-c2ccc(Cl)cc2)c(=O)c2c3c(sc21)CCCCC3,,4.78
CCc1cc(C(c2ccccc2OC)N2CCOCC2)c(NC(=O)c2ccccc2)s1 (stereo not drawn),,-1.35
CC1CCCN(c2csc3ccc(F)cc3c2=O)C1 (stereo not drawn),6.01 µM (active),
O=C(Nc1cccnc1)c1cccc(S(=O)(=O)N2CCCC2)c1,,-2.12
CC(C)OCCCNC(=O)c1cc(Sc2ccc(F)cc2)nc2ccccc12,,-0.266
COC(=O)CC1Oc2ccccc2-n2cc(-c3ccccc3)nc21 (stereo not drawn),,-15.8
CCOC(=O)C(Cc1ccccc1)NC(=O)CCc1c(C)nc2c(c(C)nn2-c2ccc(C)c(C)c2)c1C (stereo not drawn),,-1.42
CSCCC(C(=O)NC1=NCCS1)N1C(=O)c2ccccc2C1=O (stereo not drawn),,2.14
CC(C)CN(Cc1c(O)ccc2c(=O)c(-c3ccccc3)coc12)CC(C)C,,4.11

Compound,Potency,"activity change, negative = inhibition [%]"
Cc1csc(NC(=O)Nc2ccccc2[N+](=O)[O-])n1,4.78 µM (active),
COc1ccc(NC(=O)CCN2C(=O)/C(=C/c3ccc4c(c3)OCO4)SC2=S)cc1,,1.43
COc1cc(OC)c(S(=O)(=O)Nc2ccccc2C(=O)O)cc1S(=O)(=O)Nc1ccccc1C(=O)O,,-6.46
CCOc1ccc(S(=O)(=O)Nc2ccc3oc4c(c3c2)CC(C)CC4)cc1 (stereo not drawn),,-12.4
COc1c(Cl)cc(Cl)cc1C(=O)Nc1cccc2cccnc12,,-0.765
CCOC(=O)c1c(-c2ccc(OC)cc2)oc2ccc(OCc3ccc(C(=O)OC)cc3)cc12,,3.13
N#CCC(=O)NC1CCC(CC2CCC(NC(=O)CC#N)CC2)CC1 (stereo not drawn),,0.975
O=C(CC1N=C2c3ccccc3N=C(SCc3ccc(F)cc3)N2C1=O)NCc1cccs1 (stereo not drawn),,-18
Cc1ccc(C)c(Oc2c(C(F)(F)F)oc3c(CN4CCN(C)CC4)c(O)ccc3c2=O)c1,,-1.22
CN(C)c1ccc(S(=O)(=O)NCC(=O)NCC2CCCCC2)cc1[N+](=O)[O-],,-1.38
NS(=O)(=O)c1ccccc1NC(=O)c1c(O)c2ccccc2[nH]c1=O,9.53 µM (active),
Cc1cc(C(=O)OCC(=O)Nc2nccs2)c2ccccc2n1,,1.32
Cc1nc2ccccn2c(=O)c1NC(=O)c1c(F)cccc1F,,3.3
Cc1nn(CC(=O)N/N=C/c2ccc(F)cc2)c(C)c1[N+](=O)[O-],,-0.587
O=C(Nc1ccncc1)c1c(F)cccc1F,,-3.22
O=C(/C=C\NCC(=O)c1ccccc1)c1ccccc1,12 µM (active),
CCOC(=O)c1cnc(SCc2nc(N)nc(Nc3ccc(OC)cc3)n2)nc1N,19 µM (active),
Cc1nc2nc(SCC(=O)N(Cc3ccccc3)C(C)C)nn2c(C)c1Cc1ccccc1Cl,,1.64
Cc1ccccc1NC(=O)CN1C(=O)C(C)(C)c2ccccc21,,-0.294
Cc1ccc(Cl)cc1N1CCN(C(=O)c2cnc3c(-c4ccc(F)cc4)c(C)nn3c2C)CC1,,0.594
Cc1c(CCNC(=O)c2ccc(C(F)(F)F)cc2)sc2nc(-c3ccc(F)cc3)nn12,,-0.0826
CCOC(=O)c1nc(-c2ccc3c(c2)OCO3)[nH]c1C,15.1 µM (active),
CC(=O)Nc1nc(C)c(-c2csc(Nc3ccc(S(N)(=O)=O)cc3)n2)s1,,-1.06
Cc1cccc(-n2cnc(C(=O)NNC(=S)Nc3ccccc3)c2)n1,,-17.5
CCn1c2ccccc2c2cc(NC(=O)Nc3ccc([N+](=O)[O-])cc3C)ccc21,,-3.84
Cc1[nH]n(-c2ccccc2)c(=O)c1CCOC(=O)c1ccc(C(F)(F)F)cc1,21.3 µM (active),

Compound,Potency,"activity change, negative = inhibition [%]"
Cc1ccc(Cc2nc(-c3cccc(C)c3)no2)cc1,10.7 µM (active),
COCc1nc2ccccc2n1Cc1ccccc1Br,,1.51
CCCCCCNC(=O)CSc1nccn1Cc1ccccc1,,-0.453
COc1ccc(C(=O)NC(Cc2ccc(OC(=O)c3ccc(OC)cc3)cc2)C(=O)O)cc1 (stereo not drawn),12 µM (active),
CC1(C)CC(N2CCN(C(c3ccccc3)c3ccccc3)CC2)=CC(=[N+]2CCCCC2)C1,,1.86
COc1ccc(-n2nc(C(=O)NCC(=O)N3CCN(c4ccccc4OC)CC3)c3ccccc3c2=O)c(OC)c1,1.69 µM (active),
N#Cc1ccc(C2=CC(=O)C[C@H](c3ccc(Cl)cc3)C2)cc1,,-16.3
CCCNC(=O)c1c(Cl)cnn1-c1ccc(C)cc1,9.53 µM (active),
O=C(CSc1nnnn1C1CCCC1)N1CCCCC1,19 µM (active),
COc1cc(OC)cc(C(=O)OCC(=O)Nc2ccc(F)cc2F)c1,,-1.29
Cc1ccc2sc(NNC(=O)c3ccc4c(c3)OCCO4)nc2c1C,,-4.15
CN(C)c1nc(N)nc(Cn2nnc(-c3ccc(C(F)(F)F)cc3)n2)n1,,-0.922
CCOc1cc(-c2nnc(SCC(=O)NC3CCCC3)nc2-c2ccc(OC)c(OCC)c2)ccc1OC,,-2.08
COc1ccccc1CNS(=O)(=O)c1cc(Br)cc2c1N(C(C)=O)C(C)C2 (stereo not drawn),,-3.66
COCCNC(=O)c1cc(-c2cccc(Cl)c2)on1,,-4.38
N#CCc1ccc(OC(=O)c2cccnc2)cc1,,0.653
Cc1ccc(Oc2c(C(F)(F)F)oc3c(CN4CCCCC4)c(O)ccc3c2=O)cc1,,-0.577
Cc1cccc(NC(=O)CSc2nc3c([nH]c4ccccc43)c(=O)n2-c2cc(C)cc(C)c2)c1,,3.56
Cc1cccc(NC(=O)c2ccc3ccccc3n2)n1,6.01 µM (active),
O=C(Nc1nnc(C2CC2)s1)c1ccccn1,10.7 µM (active),
O=S(=O)(c1ccc(Br)cc1)c1nnn2c1nc(NC1CCCCCC1)c1sccc12,,-3.5
COc1ccccc1N1CC(C(=O)NCCN2C(=O)S/C(=C\c3cccnc3)C2=O)CC1=O (stereo not drawn),,-1.81
CCc1nc2sc3c(Cl)ncnc3c2c2c1CCCC2,,0.217
CN(Cc1ccccc1)S(=O)(=O)c1ccc(F)c(C(=O)Nc2cccc(Cl)c2Cl)c1,,-12.7
COc1cccc(/C=N/Nc2ncc(C(F)(F)F)cc2Cl)c1O,,-8.77
